# Laboratory results published in paper PMC11062922 (Nature Chemical Biology, 2023).
# Read-outs that look alike come from different tables or passages of the source.
# Assays:
# Design in all cases: species or system human, MV4-11 + K-562 + COLO205 + SK-N-BE2 + OVCAR-8
# ACVR1B = settings: read-out: apparent Kd; compound concentrations:100 nM and 1000 nM (sheet 'Samples'); n = 1
# AURKB = settings: read-out: apparent Kd, n = 1
# BTK = settings: read-out: apparent Kd, n = 1
# IRAK3 = settings: read-out: apparent Kd, n = 1
# LCK = settings: read-out: apparent Kd, n = 1
# NUAK2 = settings: read-out: apparent Kd, n = 1
# RPS6KA3 = settings: read-out: apparent Kd, n = 1
# TTK = settings: read-out: apparent Kd; compound concentrations:100 nM and 1000 nM (sheet 'Samples'); n = 1
# PKN2 = settings: read-out: apparent Kd, n = 1
# RPS6KB1 = settings: read-out: apparent Kd, n = 1
# ABL2 = settings: read-out: apparent Kd, n = 1
# EPHB1 = settings: read-out: apparent Kd, n = 1
# PAK6 = settings: read-out: apparent Kd; compound concentrations:100 nM and 1000 nM (sheet 'Samples'); n = 1
# BUB1 = settings: read-out: apparent Kd, n = 1
# MAP3K11 = settings: read-out: apparent Kd, n = 1
# MAPK14 = settings: read-out: apparent Kd, compound concentrations: 100 nM and 1000 nM (sheet 'Samples'), n = 1
# MARK2 = settings: read-out: apparent Kd, n = 1
# CIT = settings: read-out: apparent Kd; compound concentrations:100 nM and 1000 nM (sheet 'Samples'); n = 1
# PRKCA = settings: read-out: apparent Kd, n = 1
# [1] = compound concentrations:100 nM and 1000 nM (sheet 'Samples')
smiles,measurement,setting,value
CNC(=O)c1ccccc1Nc1nc(Nc2ccc(N3CCOCC3)cc2)ncc1Cl.Cl [GSK1576028A],potency estimated from few doses,ACVR1B,243 nM
same,potency estimated from few doses,AURKB; [1],55 nM
same,potency estimated from few doses,BTK; [1],256 nM
same,potency estimated from few doses,IRAK3; [1],3.81 nM
same,potency estimated from few doses,LCK; [1],234 nM
same,potency estimated from few doses,NUAK2; [1],1370 nM
same,potency estimated from few doses,RPS6KA3; [1],549 nM
same,potency estimated from few doses,TTK,2100 nM
CCOc1nccc2c1nc(-c1nonc1N)n2CC [SB-737198],potency estimated from few doses,"PKN2; compound concentrations: 100 nM and 1000 nM (sheet 'Samples'), CATDS: 0.50424526517456403",231 nM
same,potency estimated from few doses,"RPS6KB1; compound concentrations: 100 nM and 1000 nM (sheet 'Samples'), CATDS: 0.20646016989107699",1320 nM
CN1C[C@@H]2Cn3c(c(C4=C(c5cn(C)c6ccccc56)C(=O)NC4=O)c4ccccc43)C[C@H]2C1.Cl [RO0320234-001],potency estimated from few doses,ABL2; [1],5.56 nM
same,potency estimated from few doses,AURKB; [1],444 nM
same,potency estimated from few doses,BTK; [1],86.7 nM
same,potency estimated from few doses,EPHB1; [1],10.4 nM
same,potency estimated from few doses,LCK; [1],134 nM
same,potency estimated from few doses,NUAK2; [1],843 nM
same,potency estimated from few doses,PAK6,111 nM
same,potency estimated from few doses,RPS6KA3; [1],2100 nM
same,potency estimated from few doses,RPS6KB1; [1],86.4 nM
CCOC(=O)N1CCC(n2cnc(-c3ccc(F)cc3)c2-c2ccnc(N)n2)CC1 [SB-219952],potency estimated from few doses,"ABL2; compound concentrations: 100 nM and 1000 nM (sheet 'Samples'), CATDS: 1.2118968768927599E-2",552 nM
same,potency estimated from few doses,"BTK; compound concentrations: 100 nM and 1000 nM (sheet 'Samples'), CATDS: 1.0743585683712699E-2",726 nM
same,potency estimated from few doses,"BUB1; compound concentrations: 100 nM and 1000 nM (sheet 'Samples'), CATDS: 8.9704944978388403E-3",1170 nM
same,potency estimated from few doses,"EPHB1; compound concentrations: 100 nM and 1000 nM (sheet 'Samples'), CATDS: 1.10661154917942E-2",677 nM
same,potency estimated from few doses,"LCK; compound concentrations: 100 nM and 1000 nM (sheet 'Samples'), CATDS: 1.05022707080212E-2",767 nM
same,potency estimated from few doses,"MAP3K11; compound concentrations: 100 nM and 1000 nM (sheet 'Samples'), CATDS: 1.0131438391308501E-2",838 nM
same,potency estimated from few doses,MAPK14; CATDS: 3.3048485919856201E-2,97.1 nM
same,potency estimated from few doses,"MARK2; compound concentrations: 100 nM and 1000 nM (sheet 'Samples'), CATDS: 9.1119285329163396E-3",1120 nM
same,potency estimated from few doses,"RPS6KA3; compound concentrations: 100 nM and 1000 nM (sheet 'Samples'), CATDS: 7.9232054284878294E-3",1760 nM
CCn1c(-c2nonc2N)nc2c(C#CC(C)(C)O)nc(OCCN)cc21.CCn1c(-c2nonc2N)nc2c(C#CC(C)(C)O)nc(OCCN)cc21.Cl.Cl [GSK902056A],potency estimated from few doses,CIT,1340 nM
same,potency estimated from few doses,PKN2; [1],581 nM
Cc1cccc(-c2nc(Nc3ccncc3)c3sccc3n2)n1 [GW869641X],potency estimated from few doses,ACVR1B,0.703 nM
same,potency estimated from few doses,CIT,1100 nM
Cc1cccc(Nc2nc(N[C@H]3CCCC[C@H]3N)ncc2C(N)=O)c1.Cl [GSK986310C],potency estimated from few doses,MAP3K11; [1],1800 nM
same,potency estimated from few doses,PRKCA; [1],1130 nM
CC(C)N1CCC(n2cnc(-c3ccc(F)cc3)c2-c2ccnc(N)n2)CC1 [SB-223132],potency estimated from few doses,ABL2; [1],723 nM
same,potency estimated from few doses,BTK; [1],842 nM
same,potency estimated from few doses,BUB1; [1],1670 nM
same,potency estimated from few doses,CIT,886 nM
same,potency estimated from few doses,EPHB1; [1],656 nM
same,potency estimated from few doses,LCK; [1],880 nM
same,potency estimated from few doses,MAPK14; CATDS: 8.3649714811029202E-2,40 nM
same,potency estimated from few doses,MARK2; [1],1570 nM
Cl.Cl.NCC(C(=O)Nc1cc(Br)c(-c2ccnc3[nH]ccc23)s1)c1ccccc1.NCC(C(=O)Nc1cc(Br)c(-c2ccnc3[nH]ccc23)s1)c1ccccc1 (stereo not drawn) [GSK1269851A],potency estimated from few doses,ABL2; [1],433 nM
same,potency estimated from few doses,BTK; [1],638 nM
same,potency estimated from few doses,BUB1; [1],2170 nM
same,potency estimated from few doses,EPHB1; [1],331 nM
same,potency estimated from few doses,LCK; [1],519 nM
same,potency estimated from few doses,MAP3K11; [1],2030 nM
same,potency estimated from few doses,PAK6,710 nM
same,potency estimated from few doses,RPS6KA3; [1],1840 nM
COc1ccc(Nc2ncc(C#N)c(Nc3ccccc3C(N)=O)n2)cc1N1CCN(C)CC1.Cl [GSK1558669A],potency estimated from few doses,"ABL2; compound concentrations: 100 nM and 1000 nM (sheet 'Samples'), CATDS: 8.4087803089845196E-3",334 nM
same,potency estimated from few doses,"AURKB; compound concentrations: 100 nM and 1000 nM (sheet 'Samples'), CATDS: 1.8083134151289901E-2",45.1 nM
same,potency estimated from few doses,"BTK; compound concentrations: 100 nM and 1000 nM (sheet 'Samples'), CATDS: 6.7250041234510503E-3",871 nM
same,potency estimated from few doses,"BUB1; compound concentrations: 100 nM and 1000 nM (sheet 'Samples'), CATDS: 6.2718506729186104E-3",1300 nM
same,potency estimated from few doses,"IRAK3; compound concentrations: 100 nM and 1000 nM (sheet 'Samples'), CATDS: 1.44351207371401E-2",72.7 nM
same,potency estimated from few doses,"LCK; compound concentrations: 100 nM and 1000 nM (sheet 'Samples'), CATDS: 1.44418733031309E-2",72.7 nM
same,potency estimated from few doses,"MAP3K11; compound concentrations: 100 nM and 1000 nM (sheet 'Samples'), CATDS: 2.8050644020512099E-2",20.5 nM
same,potency estimated from few doses,"MARK2; compound concentrations: 100 nM and 1000 nM (sheet 'Samples'), CATDS: 8.7535455285316904E-3",289 nM
same,potency estimated from few doses,"NUAK2; compound concentrations: 100 nM and 1000 nM (sheet 'Samples'), CATDS: 2.1181549202491899E-2",33.3 nM
same,potency estimated from few doses,"PRKCA; compound concentrations: 100 nM and 1000 nM (sheet 'Samples'), CATDS: 6.3313527827085804E-3",1220 nM
same,potency estimated from few doses,"RPS6KA3; compound concentrations: 100 nM and 1000 nM (sheet 'Samples'), CATDS: 1.2141837427484699E-2",110 nM
same,potency estimated from few doses,"RPS6KB1; compound concentrations: 100 nM and 1000 nM (sheet 'Samples'), CATDS: 6.0370811384274602E-3",1680 nM
O=C1N=C(NCCc2ccc(Cl)cc2)S/C1=C\c1ccc2ncccc2c1 [RO4498479-000],potency estimated from few doses,"ABL2; compound concentrations: 100 nM and 1000 nM (sheet 'Samples'), CATDS: 1.7069961948359198E-2",201 nM
same,potency estimated from few doses,"AURKB; compound concentrations: 100 nM and 1000 nM (sheet 'Samples'), CATDS: 7.59982177866047E-3",1200 nM
same,potency estimated from few doses,"BTK; compound concentrations: 100 nM and 1000 nM (sheet 'Samples'), CATDS: 1.35831068182147E-2",297 nM
same,potency estimated from few doses,"BUB1; compound concentrations: 100 nM and 1000 nM (sheet 'Samples'), CATDS: 7.8507646745445397E-3",1070 nM
same,potency estimated from few doses,"EPHB1; compound concentrations: 100 nM and 1000 nM (sheet 'Samples'), CATDS: 1.3764533210370701E-2",290 nM
same,potency estimated from few doses,"LCK; compound concentrations: 100 nM and 1000 nM (sheet 'Samples'), CATDS: 1.3202335772702E-2",313 nM
same,potency estimated from few doses,"MAP3K11; compound concentrations: 100 nM and 1000 nM (sheet 'Samples'), CATDS: 8.9469693791647507E-3",733 nM
same,potency estimated from few doses,"MARK2; compound concentrations: 100 nM and 1000 nM (sheet 'Samples'), CATDS: 8.1372297919538004E-3",960 nM
same,potency estimated from few doses,"NUAK2; compound concentrations: 100 nM and 1000 nM (sheet 'Samples'), CATDS: 7.8006037154547897E-3",1100 nM
same,potency estimated from few doses,"RPS6KA3; compound concentrations: 100 nM and 1000 nM (sheet 'Samples'), CATDS: 7.9720572811278097E-3",1020 nM
